{"source": "PubChem BioAssay (NCATS)", "note": "Results filed as inconclusive are left out. Active and inactive are the calls of the source. Calls follow the shape of the dose curve; as a rule, active = well fitted inhibition curve with a large enough effect; inconclusive = small, poorly fitted or top-dose-only effect; inactive = no such curve, though single readings can be large or run the other way."}
{"experiment": "NS1 protein of Zika virus - qHTS assay to identify small molecule inhibitors in human HEK 293 cells (AID 1347053);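 also: plate controls were infected untreated cells for no effect and uninfected cells for full effect; nearly all actives have a fitted effect of over 55% in size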", "conditions": "HEK293 ZIKV MR766 infection, NS1 TR-FRET, 24 h; series mostly up to 46.1 µM; activity change, negative = inhibition: at the top concentration", "outline": "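In this cell-based screen, HEK 293 cultures received compound for one hour before Zika MR766 at MOI = 0.5. NS1 was quantified 24 hours later by TR-FRET, normalized to virus-free wells and infected wells.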"}
{"smiles": "COc1cccc(CCc2ccccc2OCC(CN(C)C)OC(=O)CCC(=O)O)c1", "note": "(stereo not drawn)", "activity change, negative = inhibition": "11.4% (inactive)"}
{"smiles": "CC(=O)OCC(=O)[C@@]1(OC(C)=O)[C@@H](C)C[C@H]2[C@@H]3C[C@H](F)C4=CC(=O)C=C[C@]4(C)[C@@]3(F)[C@@H](O)C[C@@]21C", "activity change, negative = inhibition": "-14.9% (inactive)"}
{"smiles": "C[C@]12CC[C@H]3[C@@H](CCC4=CC(=O)CC[C@@]43C)[C@@H]1CC[C@@H]2C(=O)CO", "activity change, negative = inhibition": "-6.34% (inactive)"}
{"smiles": "CN(C)/N=N/c1nc[nH]c1C(N)=O", "activity change, negative = inhibition": "1.35% (inactive)"}
{"smiles": "C#C[C@]1(O)CC[C@H]2[C@@H]3CCC4=CC(=O)CC[C@@H]4[C@H]3CC[C@@]21C", "activity change, negative = inhibition": "2.05% (inactive)"}
{"smiles": "CCCCOc1ccc(C(=O)CCN2CCCCC2)cc1", "activity change, negative = inhibition": "-1.51% (inactive)"}
{"smiles": "CC[C@@H](CO)NCCN[C@@H](CC)CO", "activity change, negative = inhibition": "-1.93% (inactive)"}
{"smiles": "CC[N+](CC)(CCNC(=O)C(=O)NCC[N+](CC)(CC)Cc1ccccc1Cl)Cc1ccccc1Cl", "activity change, negative = inhibition": "-1.1% (inactive)"}
{"smiles": "O=C(O)CNC(=O)c1ccccc1", "activity change, negative = inhibition": "-3.95% (inactive)"}
{"smiles": "COc1c2occc2c(OC)c2c(=O)cc(C)oc12", "activity change, negative = inhibition": "-7.15% (inactive)"}
{"smiles": "CCN(CCCCOC(=O)c1ccc(OC)c(OC)c1)C(C)Cc1ccc(OC)cc1", "note": "(stereo not drawn)", "activity change, negative = inhibition": "22.9% (inactive)"}
{"smiles": "Cc1ccc(Nc2c(F)cccc2Cl)c(CC(=O)O)c1", "activity change, negative = inhibition": "-0.924% (inactive)"}
{"smiles": "NCCC(O)(P(=O)(O)O)P(=O)(O)O", "activity change, negative = inhibition": "3.38% (inactive)"}
{"smiles": "CCN(CCCc1ccccc1)CCCc1ccccc1", "activity change, negative = inhibition": "3.24% (inactive)"}
{"smiles": "c1ccc(OCc2ccc(CCCN3CCOCC3)cc2)cc1", "activity change, negative = inhibition": "2.91% (inactive)"}
{"smiles": "COc1cc2c(cc1OC)C(C(C(=O)N(CCc1ccc(OC)c(OC)c1OC)CCc1ccc(OC)c(OC)c1OC)c1ccccc1)=NCC2", "note": "(stereo not drawn)", "activity change, negative = inhibition": "3.03% (inactive)"}
{"smiles": "COc1cccc(OC)c1C(=O)N[C@@H]1C(=O)N2[C@@H]1SC(C)(C)[C@@H]2C(=O)O", "activity change, negative = inhibition": "-2.06% (inactive)"}
{"smiles": "O=C(COc1ccc(Cl)cc1)N1CCN(Cc2ccc3c(c2)OCO3)CC1", "activity change, negative = inhibition": "-0.657% (inactive)"}
